Common to all, as to assay: DAPPL (digital affinity profiling via proximity ligation, sequencing); 10 mM Tris-HCl pH 7.5, 50 mM NaCl, 1 mM DTT, 4% glycerol, room temperature, 30 min; GST-TFs on glutathione beads, 16-mer random dsDNA library, 0.1% formaldehyde crosslink after washing; high values mean tight binding
For experiment [1], the target named is T1, FEV (Homo sapiens, UniProt Q99581 1-238).
T1 sequence: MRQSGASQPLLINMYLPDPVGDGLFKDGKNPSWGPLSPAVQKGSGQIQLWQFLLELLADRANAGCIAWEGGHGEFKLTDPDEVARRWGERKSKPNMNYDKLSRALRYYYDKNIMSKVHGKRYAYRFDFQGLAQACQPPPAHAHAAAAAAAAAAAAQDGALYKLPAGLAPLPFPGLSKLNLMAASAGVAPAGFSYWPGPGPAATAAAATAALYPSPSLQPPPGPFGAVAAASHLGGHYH
The following applies: protein: recombinant; tags: N-terminal GST; dsDNA, one strand shown. The method in brief:
(§1)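 A tag-only sample was pooled with DNA-barcoded human transcription factors that had been expressed in yeast as GST fusions and captured on glutathione beads. The pools were incubated for 30 min at room temperature with 200 nmole of a random double-stranded 16-mer DNA library in Tris/NaCl/DTT/glycerol buffer, then washed, crosslinked with 0.1% formaldehyde, proximity-ligated (BsaI/T4 ligase, 1 h, 37 °C), PCR-amplified and sequenced on an Illumina NextSeq500. Binding signal is each hexamer's read frequency for a factor divided by its frequency for the tag-only sample.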

For experiment [2], the target named is ETV5 (Homo sapiens, UniProt P41161 1-510). The following applies: protein: recombinant; tags: N-terminal GST; dsDNA, one strand shown. The essentials: as §1
Experiment [3] addresses HSF1 (Homo sapiens, UniProt Q00613 1-529). The following applies: protein: recombinant; tags: N-terminal GST; chain copies: 3; dsDNA, one strand shown. The essentials:
as §1

Experiment [4] concerns the target T2, SPIC (Homo sapiens, UniProt Q8N5J4 1-248).
T2 sequence: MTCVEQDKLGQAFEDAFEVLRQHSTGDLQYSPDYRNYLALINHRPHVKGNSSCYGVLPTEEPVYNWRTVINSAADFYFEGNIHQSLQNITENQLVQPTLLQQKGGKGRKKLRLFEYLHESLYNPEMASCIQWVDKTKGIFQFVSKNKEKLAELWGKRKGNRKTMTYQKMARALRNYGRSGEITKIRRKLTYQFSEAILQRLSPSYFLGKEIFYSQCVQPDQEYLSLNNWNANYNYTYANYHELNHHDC
The following applies: protein: recombinant; tags: N-terminal GST; dsDNA, one strand shown. The method in brief:
as §1

Experiment [5] concerns the target ELF4 (Homo sapiens, UniProt Q99607 1-663). The following applies: protein: recombinant; tags: N-terminal GST; dsDNA, one strand shown. The method in brief:
as §1

Experiment [6] addresses T3, ELK4 (Homo sapiens, UniProt P28324-2 1-405).
T3 sequence: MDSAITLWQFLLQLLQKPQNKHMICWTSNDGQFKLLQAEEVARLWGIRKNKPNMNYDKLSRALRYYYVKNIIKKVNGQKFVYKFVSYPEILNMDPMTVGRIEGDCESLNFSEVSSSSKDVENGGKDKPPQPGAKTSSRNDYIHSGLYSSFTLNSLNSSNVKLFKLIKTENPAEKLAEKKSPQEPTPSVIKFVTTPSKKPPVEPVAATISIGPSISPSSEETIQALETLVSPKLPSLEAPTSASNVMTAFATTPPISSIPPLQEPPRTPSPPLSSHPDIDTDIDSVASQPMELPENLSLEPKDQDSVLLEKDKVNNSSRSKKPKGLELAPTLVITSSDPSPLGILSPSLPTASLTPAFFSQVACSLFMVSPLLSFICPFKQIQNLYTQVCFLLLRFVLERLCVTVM
The following applies: protein: recombinant; tags: N-terminal GST; dsDNA, one strand shown. The method in brief: as §1

Experiment [7] concerns the target T4, ETV2 (Homo sapiens, UniProt O00321 1-342).
T4 sequence: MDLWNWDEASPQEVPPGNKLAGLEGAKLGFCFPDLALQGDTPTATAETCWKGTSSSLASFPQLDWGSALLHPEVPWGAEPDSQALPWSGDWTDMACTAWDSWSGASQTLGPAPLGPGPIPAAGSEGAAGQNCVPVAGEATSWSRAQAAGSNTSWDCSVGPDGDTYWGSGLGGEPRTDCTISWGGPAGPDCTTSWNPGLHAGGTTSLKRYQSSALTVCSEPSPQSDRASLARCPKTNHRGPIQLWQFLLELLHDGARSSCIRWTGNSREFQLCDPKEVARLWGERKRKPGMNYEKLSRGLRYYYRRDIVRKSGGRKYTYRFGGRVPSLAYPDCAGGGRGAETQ
The following applies: protein: recombinant; tags: N-terminal GST; dsDNA, one strand shown. The method in brief: as §1

Experiment [8] has as its target T5, ELF3 (Homo sapiens, UniProt P78545 1-371).
T5 sequence: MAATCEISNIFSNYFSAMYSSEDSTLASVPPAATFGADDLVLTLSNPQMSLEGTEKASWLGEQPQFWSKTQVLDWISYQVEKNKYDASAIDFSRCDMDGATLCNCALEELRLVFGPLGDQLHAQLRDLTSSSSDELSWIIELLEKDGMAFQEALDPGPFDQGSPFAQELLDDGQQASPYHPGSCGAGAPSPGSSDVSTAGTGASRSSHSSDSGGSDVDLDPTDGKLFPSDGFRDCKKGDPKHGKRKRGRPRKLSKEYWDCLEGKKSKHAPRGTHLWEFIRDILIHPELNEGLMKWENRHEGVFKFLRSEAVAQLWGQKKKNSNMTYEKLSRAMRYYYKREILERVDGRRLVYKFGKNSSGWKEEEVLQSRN
The following applies: protein: recombinant; tags: N-terminal GST; dsDNA, one strand shown. The method in brief:
as §1

Experiment [9] deals with CRX (Homo sapiens, UniProt O43186 1-299). The following applies: protein: recombinant; tags: N-terminal GST; dsDNA, one strand shown. The essentials: as §1
For experiment [10], the target named is ETV1 (Homo sapiens, UniProt P50549 1-477). The following applies: protein: recombinant; tags: N-terminal GST; dsDNA, one strand shown. The method in brief:
as §1

In experiment [11] the target is T6, ERF (Homo sapiens, UniProt P50548 1-548).
T6 sequence: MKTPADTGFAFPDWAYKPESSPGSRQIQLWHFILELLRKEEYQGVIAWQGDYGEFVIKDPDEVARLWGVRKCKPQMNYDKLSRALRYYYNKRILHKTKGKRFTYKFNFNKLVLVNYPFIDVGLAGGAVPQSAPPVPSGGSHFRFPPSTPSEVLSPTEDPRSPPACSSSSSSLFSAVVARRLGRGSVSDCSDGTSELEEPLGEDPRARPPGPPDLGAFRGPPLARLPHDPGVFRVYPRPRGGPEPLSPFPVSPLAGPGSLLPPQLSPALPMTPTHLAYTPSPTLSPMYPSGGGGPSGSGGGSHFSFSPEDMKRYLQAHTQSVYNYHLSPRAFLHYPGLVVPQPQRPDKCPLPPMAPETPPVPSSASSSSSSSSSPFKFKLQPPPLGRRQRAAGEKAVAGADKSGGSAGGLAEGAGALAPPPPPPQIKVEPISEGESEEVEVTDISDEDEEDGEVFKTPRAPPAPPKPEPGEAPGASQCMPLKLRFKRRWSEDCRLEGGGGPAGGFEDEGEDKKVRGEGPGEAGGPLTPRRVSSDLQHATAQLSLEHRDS
The following applies: protein: recombinant; tags: N-terminal GST; dsDNA, one strand shown. The essentials: as §1

In experiment [12] the target is T7, ETV3L (Homo sapiens, UniProt Q6ZN32 1-361).
T7 sequence: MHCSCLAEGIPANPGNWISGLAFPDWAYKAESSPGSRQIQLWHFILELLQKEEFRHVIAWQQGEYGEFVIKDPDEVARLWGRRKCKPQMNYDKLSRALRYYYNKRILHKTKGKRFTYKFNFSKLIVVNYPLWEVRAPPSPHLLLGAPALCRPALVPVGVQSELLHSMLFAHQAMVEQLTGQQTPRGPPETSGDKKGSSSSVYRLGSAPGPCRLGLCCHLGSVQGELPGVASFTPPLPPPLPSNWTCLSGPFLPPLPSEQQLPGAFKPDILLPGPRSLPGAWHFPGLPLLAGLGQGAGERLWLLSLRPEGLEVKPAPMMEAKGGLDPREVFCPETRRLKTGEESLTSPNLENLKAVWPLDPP
The following applies: protein: recombinant; tags: N-terminal GST; dsDNA, one strand shown. The essentials:
as §1

In experiment [13] the target is T8, ETS2 (Homo sapiens, UniProt P15036 1-469).
T8 sequence: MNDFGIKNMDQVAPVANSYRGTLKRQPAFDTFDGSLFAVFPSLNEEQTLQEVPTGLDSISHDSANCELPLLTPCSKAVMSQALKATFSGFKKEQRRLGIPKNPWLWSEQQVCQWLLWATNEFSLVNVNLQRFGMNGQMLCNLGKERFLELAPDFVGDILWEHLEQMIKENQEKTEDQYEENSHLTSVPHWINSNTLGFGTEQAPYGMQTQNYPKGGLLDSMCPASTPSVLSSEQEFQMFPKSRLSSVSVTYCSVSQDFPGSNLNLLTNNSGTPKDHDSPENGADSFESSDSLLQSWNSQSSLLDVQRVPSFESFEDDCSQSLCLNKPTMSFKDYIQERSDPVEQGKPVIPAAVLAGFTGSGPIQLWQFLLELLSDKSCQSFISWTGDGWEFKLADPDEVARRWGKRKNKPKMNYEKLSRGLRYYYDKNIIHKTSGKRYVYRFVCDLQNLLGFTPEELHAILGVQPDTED
The following applies: protein: recombinant; tags: N-terminal GST; dsDNA, one strand shown. The method in brief:
as §1

Experiment [14] addresses T9, SPDEF (Homo sapiens, UniProt O95238 1-335).
T9 sequence: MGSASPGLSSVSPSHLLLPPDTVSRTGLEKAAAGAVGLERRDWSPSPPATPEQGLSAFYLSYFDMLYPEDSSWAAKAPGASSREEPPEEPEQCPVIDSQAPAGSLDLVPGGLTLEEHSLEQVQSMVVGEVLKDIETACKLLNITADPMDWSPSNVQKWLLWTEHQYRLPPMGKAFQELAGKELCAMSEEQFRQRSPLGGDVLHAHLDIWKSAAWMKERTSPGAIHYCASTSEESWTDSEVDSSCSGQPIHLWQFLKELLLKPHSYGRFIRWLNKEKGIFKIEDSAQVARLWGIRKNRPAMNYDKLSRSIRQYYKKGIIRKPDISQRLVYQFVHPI
The following applies: protein: recombinant; tags: N-terminal GST; dsDNA, one strand shown. The method in brief:
as §1

The target of experiment [15] is T10, ETV7 (Homo sapiens, UniProt Q9Y603 1-341).
T10 sequence: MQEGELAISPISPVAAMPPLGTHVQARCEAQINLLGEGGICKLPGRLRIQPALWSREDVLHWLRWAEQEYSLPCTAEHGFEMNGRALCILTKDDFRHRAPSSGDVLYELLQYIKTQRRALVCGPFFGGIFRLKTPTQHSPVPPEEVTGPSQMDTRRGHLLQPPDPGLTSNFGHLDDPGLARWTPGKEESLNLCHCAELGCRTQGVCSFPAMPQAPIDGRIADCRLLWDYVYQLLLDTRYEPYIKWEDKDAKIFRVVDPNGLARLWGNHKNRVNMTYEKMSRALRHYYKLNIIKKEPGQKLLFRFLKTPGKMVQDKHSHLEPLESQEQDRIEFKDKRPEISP
The following applies: protein: recombinant; tags: N-terminal GST; dsDNA, one strand shown. The method in brief: as §1

Experiment [16] has as its target T11, ELF5 (Homo sapiens, UniProt Q9UKW6-2 1-255).
T11 sequence: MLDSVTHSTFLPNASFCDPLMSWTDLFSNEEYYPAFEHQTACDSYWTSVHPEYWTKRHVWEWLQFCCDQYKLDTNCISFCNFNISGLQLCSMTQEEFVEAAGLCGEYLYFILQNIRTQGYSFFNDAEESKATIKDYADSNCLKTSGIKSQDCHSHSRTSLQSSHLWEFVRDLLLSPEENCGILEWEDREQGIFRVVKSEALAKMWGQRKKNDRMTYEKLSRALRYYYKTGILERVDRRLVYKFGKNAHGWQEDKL
The following applies: protein: recombinant; tags: N-terminal GST; dsDNA, one strand shown. The essentials:
as §1

The target in experiment [17] is T12, ETV3 (Homo sapiens, UniProt P41162-2 1-143).
T12 sequence: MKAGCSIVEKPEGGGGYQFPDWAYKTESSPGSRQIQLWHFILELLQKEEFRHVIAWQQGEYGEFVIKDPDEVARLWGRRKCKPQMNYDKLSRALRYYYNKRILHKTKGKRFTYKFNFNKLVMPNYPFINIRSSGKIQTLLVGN
The following applies: protein: recombinant; tags: N-terminal GST; dsDNA, one strand shown. The method in brief: as §1

For experiment [18], the target named is ETV6 (Homo sapiens, UniProt P41212 1-452). The following applies: protein: recombinant; tags: N-terminal GST; dsDNA, one strand shown. The essentials:
as §1

ETV6, sequence (P41212 whole entry): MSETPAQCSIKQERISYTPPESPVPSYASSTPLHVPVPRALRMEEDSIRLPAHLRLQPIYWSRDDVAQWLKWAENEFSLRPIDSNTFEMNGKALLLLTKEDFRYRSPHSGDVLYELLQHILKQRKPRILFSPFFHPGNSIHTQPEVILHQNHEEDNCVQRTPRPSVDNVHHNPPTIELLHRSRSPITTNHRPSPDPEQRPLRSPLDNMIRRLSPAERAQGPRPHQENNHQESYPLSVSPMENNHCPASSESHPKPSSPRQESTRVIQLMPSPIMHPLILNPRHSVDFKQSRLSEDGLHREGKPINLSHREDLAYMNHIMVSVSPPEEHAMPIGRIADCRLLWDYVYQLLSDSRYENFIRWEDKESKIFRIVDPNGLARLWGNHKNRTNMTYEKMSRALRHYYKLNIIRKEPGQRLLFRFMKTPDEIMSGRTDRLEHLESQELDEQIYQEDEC
CRX, sequence (O43186 whole entry): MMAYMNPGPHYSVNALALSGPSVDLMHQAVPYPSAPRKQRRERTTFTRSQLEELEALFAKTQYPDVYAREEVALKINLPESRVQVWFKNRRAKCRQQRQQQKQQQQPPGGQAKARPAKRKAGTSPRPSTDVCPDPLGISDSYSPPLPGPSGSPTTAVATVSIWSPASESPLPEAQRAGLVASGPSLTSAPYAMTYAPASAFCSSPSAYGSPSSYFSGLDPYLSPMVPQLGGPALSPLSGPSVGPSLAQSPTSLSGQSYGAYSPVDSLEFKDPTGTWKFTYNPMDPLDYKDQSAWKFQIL
HSF1, sequence (Q00613 whole entry): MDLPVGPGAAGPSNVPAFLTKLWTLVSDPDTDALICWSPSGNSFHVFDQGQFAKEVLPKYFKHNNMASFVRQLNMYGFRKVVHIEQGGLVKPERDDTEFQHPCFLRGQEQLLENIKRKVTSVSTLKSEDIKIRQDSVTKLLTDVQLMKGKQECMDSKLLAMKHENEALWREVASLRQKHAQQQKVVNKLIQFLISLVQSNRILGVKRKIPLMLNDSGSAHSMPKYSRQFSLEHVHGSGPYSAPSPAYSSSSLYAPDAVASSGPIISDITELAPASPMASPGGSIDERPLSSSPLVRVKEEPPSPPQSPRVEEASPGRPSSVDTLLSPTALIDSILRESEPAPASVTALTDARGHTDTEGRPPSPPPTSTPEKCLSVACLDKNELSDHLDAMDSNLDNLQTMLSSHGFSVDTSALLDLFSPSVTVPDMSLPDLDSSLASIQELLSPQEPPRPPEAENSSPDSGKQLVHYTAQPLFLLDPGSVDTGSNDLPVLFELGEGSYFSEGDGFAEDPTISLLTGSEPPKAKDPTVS
ELF4, sequence (Q99607 whole entry): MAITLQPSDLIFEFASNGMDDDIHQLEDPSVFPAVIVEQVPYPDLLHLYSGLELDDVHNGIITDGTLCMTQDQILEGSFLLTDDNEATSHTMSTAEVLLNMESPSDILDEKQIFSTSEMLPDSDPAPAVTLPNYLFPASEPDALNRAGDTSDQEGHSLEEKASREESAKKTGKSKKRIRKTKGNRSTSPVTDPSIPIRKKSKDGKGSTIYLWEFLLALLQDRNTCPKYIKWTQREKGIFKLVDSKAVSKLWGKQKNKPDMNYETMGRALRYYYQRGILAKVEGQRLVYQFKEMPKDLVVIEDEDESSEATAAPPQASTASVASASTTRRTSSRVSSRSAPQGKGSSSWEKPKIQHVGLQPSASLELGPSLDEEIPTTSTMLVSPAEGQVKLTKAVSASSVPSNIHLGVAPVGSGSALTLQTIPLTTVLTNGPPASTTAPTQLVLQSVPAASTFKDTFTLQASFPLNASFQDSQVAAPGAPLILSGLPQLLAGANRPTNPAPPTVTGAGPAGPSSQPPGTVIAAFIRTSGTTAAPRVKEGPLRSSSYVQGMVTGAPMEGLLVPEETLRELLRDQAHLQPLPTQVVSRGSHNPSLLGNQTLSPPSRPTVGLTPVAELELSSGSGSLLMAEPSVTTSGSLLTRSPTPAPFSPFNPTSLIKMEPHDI
ETV5, sequence (P41161 whole entry): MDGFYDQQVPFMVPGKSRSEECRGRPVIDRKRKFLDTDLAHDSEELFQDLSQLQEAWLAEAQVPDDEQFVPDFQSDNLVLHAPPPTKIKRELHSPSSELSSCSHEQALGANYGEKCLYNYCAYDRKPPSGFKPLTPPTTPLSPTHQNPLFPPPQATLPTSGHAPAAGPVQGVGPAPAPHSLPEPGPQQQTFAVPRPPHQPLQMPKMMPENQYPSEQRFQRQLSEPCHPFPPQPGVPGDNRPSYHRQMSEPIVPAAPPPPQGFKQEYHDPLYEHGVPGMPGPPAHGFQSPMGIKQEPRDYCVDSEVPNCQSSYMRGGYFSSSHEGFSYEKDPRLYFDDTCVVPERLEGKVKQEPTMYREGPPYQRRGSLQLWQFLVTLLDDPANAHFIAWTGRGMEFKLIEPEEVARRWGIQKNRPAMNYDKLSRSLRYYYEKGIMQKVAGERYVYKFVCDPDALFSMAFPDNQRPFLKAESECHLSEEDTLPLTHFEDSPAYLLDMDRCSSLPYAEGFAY
ETV1, sequence (P50549 whole entry): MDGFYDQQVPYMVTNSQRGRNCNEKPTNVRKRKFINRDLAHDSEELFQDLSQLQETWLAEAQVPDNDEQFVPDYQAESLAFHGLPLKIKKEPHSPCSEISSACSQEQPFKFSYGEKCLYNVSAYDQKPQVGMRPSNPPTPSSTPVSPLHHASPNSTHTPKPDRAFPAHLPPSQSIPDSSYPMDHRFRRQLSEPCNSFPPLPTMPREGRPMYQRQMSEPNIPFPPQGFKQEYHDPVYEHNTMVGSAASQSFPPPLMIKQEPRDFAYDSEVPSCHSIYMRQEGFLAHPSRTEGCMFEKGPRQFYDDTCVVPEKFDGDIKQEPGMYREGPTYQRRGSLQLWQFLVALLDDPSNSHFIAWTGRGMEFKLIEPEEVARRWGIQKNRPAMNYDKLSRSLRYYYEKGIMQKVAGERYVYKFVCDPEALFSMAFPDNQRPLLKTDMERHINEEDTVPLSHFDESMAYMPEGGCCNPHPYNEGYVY

Regarding TTCTAC, the binding signal in [1] was 1.5 fold enrichment (6-mer frequency, TF over GST control); in experiment [2] it was 1.55 fold enrichment (6-mer frequency, TF over GST control); in experiment [3] it was 2.46 fold enrichment (6-mer frequency, TF over GST control); in experiment [4], 1.7 fold enrichment (6-mer frequency, TF over GST control); in [5] it was 1.48 fold enrichment (6-mer frequency, TF over GST control); in experiment [6], 1.59 fold enrichment (6-mer frequency, TF over GST control). The binding signal is 1.53 fold enrichment (6-mer frequency, TF over GST control) in experiment [7]; 1.64 fold enrichment (6-mer frequency, TF over GST control) in [8]; 1.69 fold enrichment (6-mer frequency, TF over GST control) in experiment [9]; 1.56 fold enrichment (6-mer frequency, TF over GST control) in experiment [10]; 1.7 fold enrichment (6-mer frequency, TF over GST control) in experiment [11]; 1.51 fold enrichment (6-mer frequency, TF over GST control) in experiment [12]. In addition, the binding signal in experiment [13] was 1.62 fold enrichment (6-mer frequency, TF over GST control); in experiment [14] it was 1.5 fold enrichment (6-mer frequency, TF over GST control); in experiment [15], 1.54 fold enrichment (6-mer frequency, TF over GST control); in experiment [16], 1.54 fold enrichment (6-mer frequency, TF over GST control); in experiment [17], 1.41 fold enrichment (6-mer frequency, TF over GST control); in experiment [18] it was 1.49 fold enrichment (6-mer frequency, TF over GST control).
